# About 79,000 compounds went through this panel and 15% of them were active in at least one assay; those are over-represented in the sample as a whole. Unmarked numbers belong to inactive results. Activity calls are given as the source filed them. No stated cut-off is given here; in the data, active means growth inhibition above about 70%; inactive means the rest.
# What was measured:
# [1] = NCI Yeast Anticancer Drug Screen. Data for the rad50 strain (AID 155);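 further: 0% = growth of vehicle-only cultures of the same strain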; settings: S. cerevisiae rad50 strain growth inhibition; at 50.0 µM; stronger effect = higher value
# How it was run: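 DNA repair mutant yeast, compound exposure, growth read-out; inhibition is taken relative to vehicle.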
# [2] = NCI Yeast Anticancer Drug Screen. Data for the mec2-1 strain (AID 157); settings: S. cerevisiae mec2-1 strain, at 50.0 µM, stronger effect = higher value
# How it was run: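 Compounds were applied to mec2-1 yeast cells. Their growth was then compared with that of vehicle-treated cultures to give growth inhibition.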
# [3] = NCI Yeast Anticancer Drug Screen. Data for the sgs1 mgt1 strain (AID 161);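 further: 0% = growth of cultures given vehicle only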; settings: S. cerevisiae sgs1 mgt1 strain, at 50.0 µM, stronger effect = higher value
# How it was run: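 Compounds are added to genetically altered yeast, and growth is compared with cultures given vehicle alone to give percent inhibition.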
# [4] = NCI Yeast Anticancer Drug Screen. Data for the cln2 rad14 strain (AID 165);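 further: 0% = growth equal to vehicle treated cultures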; settings: S. cerevisiae cln2 rad14 strain, at 50.0 µM, stronger effect = higher value
# How it was run: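 Strain: cln2 rad14 yeast, altered in cell cycle control and DNA damage repair. Read-out: growth inhibition vs vehicle.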
# [5] = NCI Yeast Anticancer Drug Screen. Data for the bub3 strain (AID 167); settings: S. cerevisiae bub3 mutant strain, at 50.0 µM, stronger effect = higher value
# How it was run: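 In this screen, a yeast mutant lacking normal mitotic checkpoint function is challenged with compound. Relative growth versus vehicle gives the inhibition value.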
# [6] = NCI Yeast Anticancer Drug Screen. Data for the mlh1 rad18 strain (AID 175); settings: S. cerevisiae mlh1 rad18 strain growth inhibition; at 50.0 µM; stronger effect = higher value
# How it was run: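 A repair-deficient yeast strain is exposed to test compound, and growth is scored relative to vehicle-treated controls.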
SMILES,growth inhibition [1],growth inhibition [2],growth inhibition [3],growth inhibition [4],growth inhibition [5],growth inhibition [6]
N#Cc1[nH]c(=O)n(-c2ccc(Cl)cc2)c1N,-30.1%,-58.6%,-19%,-11.3%,-12.4%,-33%
CCN(CC)CCCNc1nc2ccccc2c2[nH]c3ccc(OC)cc3c12,-37.4%,-26.2%,-41.9%,-36.8%,-40%,-28.2%
O=C1NC(=S)N/C1=C/c1ccc2c(c1)CCC2,13.9%,-20.2%,20.6%,12.4%,31.8%,12.7%
CCCCSCCOC(=O)Nc1ccc(Cl)cc1,98.8% (active),99.3% (active),98% (active),95.7% (active),99.3% (active),98.8% (active)
C[N+](C)(CCS(=O)(=O)[O-])C1CCCCC1,-6.65%,-8.7%,-8.9%,-23.1%,6.75%,-12.8%
O=C1CN(c2cccc(Cl)c2)C(=O)CN1NCNN1CC(=O)N(c2cccc(Cl)c2)CC1=O,-12.8%,-0.1%,3.9%,6.65%,-6.8%,2.75%
CC(=O)Nc1cc2c(cc1Cl)[nH]c(=O)c1ccccc12,8.1%,-10.9%,-19.8%,-3.25%,11.4%,7.5%
CC(C)c1ccc(C(=O)OCC2CCCO2)cc1 (centres undefined),7.95%,13.1%,6.5%,-13.7%,-5.3%,3.65%
COc1ccc2nc(-c3ccc(F)cc3)cc(C(=O)O)c2c1,-4.6%,-14.7%,9.75%,16.9%,10.2%,17.1%
C[N+]1(C)CC2CCC1C2 (centres undefined),1.1%,16.1%,17.6%,-27.8%,-9.05%,-7.1%
CCCCCCCCOC(=O)c1cc([N+](=O)[O-])c(Sc2ncnc3nc[nH]c23)c([N+](=O)[O-])c1,32%,30%,25.9%,11.8%,16.1%,24.2%
O=C(CC1Sc2ccccc2NC1=O)Nc1cc(Cl)ccc1Cl (centres undefined),-2.6%,-18.3%,-4.55%,25.3%,8.7%,-1.45%
CCOC(=O)c1ccc(NC(=S)N(CCC#N)C2CCCCC2)cc1,33.4%,7.2%,62.5%,27.1%,48.4%,30.9%
CCc1sc(N)nc1-c1ccccc1,-3.15%,-23.9%,7.05%,-1.65%,4%,-8.75%
COc1cc(O)c2c(=O)c(O)c(-c3ccc(O)c(O)c3)oc2c1,3.15%,-24.1%,13.7%,9.05%,-11.8%,-10.6%
O=C(c1cccc([N+](=O)[O-])c1)c1cccs1,6.6%,-7.2%,-9.05%,4.3%,-5.2%,-4.05%
Cc1nn(-c2ccccc2)c2oc3ccccc3c(=O)c12,-25.6%,-7.4%,-35.5%,-29.5%,-20.9%,-31.1%
CCOC(=O)C(F)(F)C(F)(F)C(F)(F)F,5.45%,-16.4%,9.1%,10.9%,-5.55%,11.8%
Cc1cc(OCCOC(=O)Nc2ccccc2C(F)(F)F)cc(C)c1Cl,-7.6%,-5.2%,-3.35%,-44.4%,-3.5%,10.8%
CCOC(=O)C(C)NCc1ccccc1 (centres undefined),2.15%,0.1%,-1.4%,-39.6%,0.95%,-3.25%

SMILES,growth inhibition [1],growth inhibition [2],growth inhibition [3],growth inhibition [4],growth inhibition [5],growth inhibition [6]
CC(=O)/C=C1\N(C)c2ccccc2C1(C)C,2.1%,-12.3%,-2.05%,-8.55%,-2.9%,-10.9%
Cc1ccc(CNc2ccccc2)cc1,18.9%,-6.45%,27.3%,8.8%,14.7%,7.55%
C=C1c2nc3ccccc3n2C=C(c2ccccc2)N1c1ccc([N+](=O)[O-])cc1,8.05%,41.6%,3.75%,13.6%,22.4%,27.9%
CC(C)(C)C1CCC(O)(CSc2ccccc2)CC1 (centres undefined),6.7%,1.45%,-1.75%,-1.75%,-6.7%,-10.6%
O=S(=O)(c1ccccc1)c1ccccn1,-13.1%,-13.2%,-19.9%,6.2%,3.7%,-22.1%
O=C1CSC(c2ccco2)N1CCN1C(=O)CSC1c1ccco1 (centres undefined),-19%,-5%,-12.7%,-39.4%,-8.6%,-15.7%
CC1=CC(=O)C(C(O)(C(F)(F)F)C(F)(F)F)C(C)(C)C1 (centres undefined),-37.1%,-38%,-5.45%,-23.8%,-4.95%,-6.9%
O=c1oc2ccc(Br)cc2cc1CCS,9.9%,21.2%,-4.7%,10.8%,9.55%,-9.35%
CC(=O)Nc1ccc2c(c1)Cc1c(F)cc(F)cc1-2,35.9%,-9%,19.6%,16.1%,21.9%,39.8%
C#CCn1cnc2c1c(=O)n(C)c(=O)n2C,10.2%,-12.7%,-7.35%,-0.8%,-11.7%,-10.7%
CC(C)(C)N(C/C=C/CN(Cc1ccccc1)Cc1ccccc1)C(C)(C)C,32.8%,16.2%,25.6%,10.8%,19.8%,22.7%
COC(=O)/C(C)=C1\C=C(C)CC(C)(C)C1,-4.3%,-25.1%,-10.6%,1%,-23.9%,-2.3%
Cc1ccc(CO)c(O)c1,8.65%,-7.25%,-5.55%,6.4%,3.75%,2.15%
N#CC1(OC2OC(CO)C(O)C(O)C2O)C=CCC1 (centres undefined),8.1%,-33%,4.45%,-7.45%,-12.9%,-3.05%
Cc1ccc(N=CC=C2C=CN(O)C=C2)nc1,-8%,-10.9%,-0.85%,-19.2%,-19.1%,-10.5%
CC(C)c1ccc(CN)cc1,-23.4%,-39.2%,-29.8%,6.5%,-36.8%,-17.5%
COC(=O)C(C)Oc1ccc(O)cc1 (centres undefined),21.7%,-3%,5%,7.7%,19.7%,10.4%
O=C(O)CCc1ccc(-c2ccccc2)[nH]1,-14.3%,-6.95%,-11.7%,1.35%,-29.1%,-16.6%
O=C(O)/C=C/C(=O)Nc1cc2c(cc1Br)-c1ccccc1C2O (centres undefined),-2.75%,12.5%,14.3%,14.1%,1.25%,34%
